Results on 59 molecules are retold here after PMC4336329 (PLoS ONE, 2015).

Structures are written as SMILES. Out of some 310,000 compounds screened, about 14,000 (4.5%) showed an effect of 50% or more. The effect is printed as a negative number. The sample holds strong results, similar compounds and a random draw of the others, so the mix is not that of the screen.
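Also: peak tail current of the secondary pulse compared with the same well before compound.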

The target of the assay is human ether-à-go-go-related gene (hERG) potassium channel (human, UniProt Q12809). As to the kind of experiment: primary screen, population patch clamp on CHO cells stably expressing hERG; higher = less effect of the substance.
human ether-à-go-go-related gene (hERG) potassium channel, sequence (Q12809 whole entry, looked up): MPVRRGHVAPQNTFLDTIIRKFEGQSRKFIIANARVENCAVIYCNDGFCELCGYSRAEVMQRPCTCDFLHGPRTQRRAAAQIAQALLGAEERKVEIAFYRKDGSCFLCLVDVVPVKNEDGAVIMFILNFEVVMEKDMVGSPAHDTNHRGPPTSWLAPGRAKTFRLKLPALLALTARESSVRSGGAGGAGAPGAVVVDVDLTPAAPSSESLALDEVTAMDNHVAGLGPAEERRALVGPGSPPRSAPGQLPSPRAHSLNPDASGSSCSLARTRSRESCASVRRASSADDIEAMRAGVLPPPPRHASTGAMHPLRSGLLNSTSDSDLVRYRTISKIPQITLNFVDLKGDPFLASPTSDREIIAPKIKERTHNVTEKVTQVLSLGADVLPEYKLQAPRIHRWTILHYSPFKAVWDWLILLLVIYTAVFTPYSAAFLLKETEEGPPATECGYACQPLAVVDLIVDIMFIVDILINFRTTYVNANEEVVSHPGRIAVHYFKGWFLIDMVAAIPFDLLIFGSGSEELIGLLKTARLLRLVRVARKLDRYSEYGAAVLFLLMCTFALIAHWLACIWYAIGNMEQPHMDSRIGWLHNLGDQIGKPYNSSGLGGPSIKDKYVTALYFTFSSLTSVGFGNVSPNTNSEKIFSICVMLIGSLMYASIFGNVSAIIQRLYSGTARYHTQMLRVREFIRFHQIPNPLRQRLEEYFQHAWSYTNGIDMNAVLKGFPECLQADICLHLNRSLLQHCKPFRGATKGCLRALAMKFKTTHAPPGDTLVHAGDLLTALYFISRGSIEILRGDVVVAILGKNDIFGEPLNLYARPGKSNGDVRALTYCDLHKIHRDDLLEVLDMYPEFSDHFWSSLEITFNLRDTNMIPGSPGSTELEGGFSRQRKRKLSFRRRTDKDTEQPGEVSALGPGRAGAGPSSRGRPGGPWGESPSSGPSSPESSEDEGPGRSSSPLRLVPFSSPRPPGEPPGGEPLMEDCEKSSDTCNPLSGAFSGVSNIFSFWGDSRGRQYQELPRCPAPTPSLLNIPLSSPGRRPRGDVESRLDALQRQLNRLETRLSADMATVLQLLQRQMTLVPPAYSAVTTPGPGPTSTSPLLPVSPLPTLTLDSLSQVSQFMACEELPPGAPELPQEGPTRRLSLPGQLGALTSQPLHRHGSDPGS
As for `O=C(Nc1cccc(C(F)(F)F)c1)c1cncs1`, the “hERG current change (%, negative = inhibition) at 10uM” value is reported as 20%.
Turning to `CCCN(CCC)CCNC(=O)c1cc2c(-c3ccc(Cl)cc3)nn(C)c2s1`, the “hERG current change (%, negative = inhibition) at 10uM” value is -65.6%.
As for `O=C(COC(=O)C1CCN(S(=O)(=O)c2cccs2)CC1)NCc1ccccc1`, the figure is -23.6%; as for `CCOc1ccc(N2C(=O)CC(N3CCC(O)(c4ccc(Br)cc4)CC3)C2=O)cc1` (centres unmarked), -49.1%.
With `COc1ccc(C(=O)NC2CC2)cc1OC1CCN(Cc2cc(C)c(C)cc2C)CC1` the figure was -83.1%; with `CC1CCN(C(=O)C2CCN(c3nnc(-n4cccc4)s3)CC2)CC1`, -12.1%; with `O=C(NC1CCN(Cc2ccc(Cl)cc2)CC1)c1cn(-c2ccccc2)nc1-c1cccnc1`, -75.1%.
As for `CC1CCN(C(=O)C(C)c2ccc([N+](=O)[O-])cc2)CC1` (centres unmarked), the figure is -3.41%; as for `Cl.Clc1ccc(Cn2c(CN3CCCC3)nc3ccccc32)cc1`, -74.4%.
Take `O=C(CN1CCN(Cc2ccc(Cl)cc2)CC1)N/N=C/c1cccs1`: the “hERG current change (%, negative = inhibition) at 10uM” value was -67.2%.
Regarding `COc1ccc(N2CCN(CCCNC(=S)Nc3c(C)cccc3C)CC2)cc1`, the “hERG current change (%, negative = inhibition) at 10uM” value is -52.4%.
As for `O=c1oc2cc([N+](=O)[O-])ccc2nc1/C=C(\O)c1cccc(Br)c1`, the figure is 4.15%; as for `CCCCCOC(=O)c1c(N)n(CCOC)c2nc3ccccc3nc12`, -70.2%.
With `Cc1ccc(OCC(=O)c2ccc(Cl)s2)c([N+](=O)[O-])n1` the figure was 2.66%; with `CC(C)CN(CCCNC(=O)CN1C(=O)COc2ccc(S(=O)(=O)N3CCCC3)cc21)CC(C)C`, -5.33%.
With `CCc1nc(SCC(=O)N2CCN(C(=O)c3ccco3)CC2)c2c3c(sc2n1)CCCC3` the figure was -46%; with `CCOC(=O)C1(CCOc2ccccc2)CCN(Cc2ccc(OCCO)cc2)CC1`, -77.9%; with `Cc1cc(S(=O)(=O)N2CCCC(C(=O)Nc3ccc(C(=O)O)cc3)C2)ccc1Cl` (centres unmarked), 10.2%.
For `CCN1CCN(C(=O)c2ccc(CS(=O)Cc3ccc(C)cc3)o2)CC1` (centres unmarked), the “hERG current change (%, negative = inhibition) at 10uM” value is recorded as 11%.
As for `C=CCn1c(-c2cccc(OC)c2OC)n[nH]c1=S`, the figure is -24.3%.
With `O=C(c1oc(=O)c2ccccc2c1-c1ccccc1)N1CCOCC1` the figure was -24.6%; with `CC(C)(C)NC(=O)c1ccc(COCC(F)(F)F)o1`, -4.16%.
As for `Cc1n[nH]c(=S)n1/N=C/c1ccc(OCc2ccc(Cl)cc2Cl)cc1`, the figure is 11.1%.
Turning to `CCOC(=O)N1CCN(C(=O)Cn2ccc3c(OC)cccc3c2=O)CC1`, the “hERG current change (%, negative = inhibition) at 10uM” value was determined as 6.78%.
As for `CCOC(=O)C1=C(C)NC(SCC(N)=O)=C(C#N)C1c1cccs1` (centres unmarked), the figure is -13.2%; as for `COC(=O)c1ccc(OC)cc1OCC(=O)N1CCN(c2ccc(F)cc2)CC1`, -33%; as for `CCOc1cc(CNCCc2ccc(S(N)(=O)=O)cc2)cc(Cl)c1OCc1ccccc1.Cl`, -70.7%.
Consider `CCN(CC)c1ccc(/C=C(/C#N)C(=O)NCc2ccccc2)o1`, for which the “hERG current change (%, negative = inhibition) at 10uM” value came out at 2.6%.
As for `CC(=O)O.Cc1ccc(C2C(C(=O)c3cccs3)=C(O)C(=O)N2c2ccc(S(N)(=O)=O)cc2)cc1` (centres unmarked), the figure is 16.5%.
As for `O=c1c2ccccc2cnn1Cc1n[nH]c(=S)n1-c1ccc(Cl)cc1`, the figure is 14.5%; as for `Cc1c(CN2CCC(C(=O)Nc3ccc(Oc4ccccc4)nc3)CC2)cnn1C`, -32.8%; as for `O=c1cc(-c2ccccc2)[nH]n1-c1nc2ccccc2s1`, 14.2%.
With `COc1ccc(C(=O)CCC(=O)Nc2ccc(Cl)cc2)cc1` the figure was 11.2%; with `CN(C)C1(CNC(=O)c2ccc(Cl)c(S(=O)(=O)NCc3ccco3)c2)CCCCC1`, -37.3%.
On to `COCc1c(C(=O)N/N=C(\C)c2ccncc2)nnn1-c1nonc1N`, for which the “hERG current change (%, negative = inhibition) at 10uM” value worked out at 7.11%.
As for `O=C(c1ccco1)N1CCC(c2nc(-c3ccc(F)cc3)no2)CC1`, the figure is -41.8%.
As for `COc1ccc(C(=O)NC(=S)N2CCN(c3ccccc3OC)CC2)cc1`, the figure is -21.6%; as for `CN(CC1CCCN(CCc2ccc(Cl)cc2)C1)C(=O)c1ccco1` (centres unmarked), -25.5%; as for `COc1ccc(C2SCC(=O)Nc3c2c(C)nn3-c2ccccc2)cc1` (centres unmarked), -7.35%.
As for `CC(=O)O[C@@H]1C[C@H]2C(C)(C)C(=O)C=C[C@]2(C)[C@H]2CC[C@@]3(C)[C@H](c4ccoc4)OC(=O)[C@H]4O[C@]43[C@@]21C`, the figure is -43.1%; as for `CCn1c(=O)c2c(nc3n2CCCN3Cc2ccccc2)n(C)c1=O`, -18.2%.
For `Cc1c(C)n(Cc2ccccc2)c2ccc(C(=O)NCCN3CCOCC3)cc12`, the “hERG current change (%, negative = inhibition) at 10uM” value is listed as -3.43%.
As for `Cc1cc(Cl)c(S(=O)(=O)NCc2cccnc2)cc1OCC(=O)NC1CCCCC1`, the figure is -53.2%.
With `O=C(Nc1ccc(-c2n[nH]c(=S)o2)cc1)c1ccccc1` the figure was 15.6%; with `CC(=O)N1CCN(CC(=O)Nc2ccccc2C(=O)NCc2ccc(C)cc2)CC1`, -25.4%; with `CCc1nc(NCC2CCCN2CC)c2nnn(Cc3ccccc3F)c2n1` (centres unmarked), -54.2%.
As for `O=c1c(-c2nnc(SCc3ccc(Cl)c(Cl)c3)o2)cccn1Cc1ccccc1`, the figure is 1.6%; as for `O=P(O)(CCc1ccccc1)CN1CCCCC1`, 10.9%; as for `CCc1ccccc1NC(=O)CSc1nc2ccccc2nc1N1CCOCC1`, -15.1%.
As for `O=C(c1cc2sccc2n1Cc1ccccc1)N1CCN(c2nc3ccccc3s2)CC1`, the “hERG current change (%, negative = inhibition) at 10uM” value is on record as -17%.
With `Cl.O=C(COc1ccc(Br)cc1CNCCc1ccccc1)NCc1ccccc1` the figure was -61.1%.
As for `Cc1ccc(S(=O)(=O)N2CCN(CCNC(=O)C(=O)NCc3ccccc3)CC2)cc1`, the figure is 5.65%; as for `CCc1nnc(NC(=O)CSc2nnc(CNc3cccc(C)c3)n2-c2ccccc2)s1`, 3.35%.
For `CCOC(=O)c1cnc2c(C)c(Cl)ccc2c1NCCCN1CCOCC1`, the “hERG current change (%, negative = inhibition) at 10uM” value is -49.2%.
With `CC(C)(C)C(=O)CN1C(=O)NC2(CCCc3ccccc32)C1=O` (centres unmarked) the figure was 14%; with `Cc1ccc(CSCC(=O)N(C)CC(=O)Nc2c(Cl)cccc2Cl)cc1`, -9.07%; with `CCOC(=O)C1CCCN(C(=O)COc2ccc(S(=O)(=O)N(CC)c3ccccc3)cc2)C1` (centres unmarked), -51.8%.
With `CCCC1(C(=O)OC)NC(c2ccc(OC)c(OC)c2)C2C(=O)N(c3ccc4c(c3)OCO4)C(=O)C21` (centres unmarked), the “hERG current change (%, negative = inhibition) at 10uM” value is 16.7%.
As for `CN=CC1=C(O)c2ccccc2C1=O`, the “hERG current change (%, negative = inhibition) at 10uM” value is 14.7%.
